Compounds with a hit are over-represented: about 7% of the library has one in this group of screens.
rCAG binder: binds r(CAG) RNA repeats | r(CAG) RNA repeat, TO-PRO-1 dye displacement fluorescence | inhibition, % at 3 µM | 1.3% of 370,000 active | AID 651821;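 active = inhibition above the plate cutoff, the mean of all test compounds on that plate plus 3 SD, cut at about 35% in these data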;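 also: 0% = DMSO alone and 100% = 100 µM mitoxantrone as full dye displacement; higher means more dye released from RNA so lower well fluorescence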
ADAM10 inh: ADAM10 inhibition, QFRET primary screen; O14672; recombinant ADAM10, EDANS/DABCYL FRET peptide cleavage, 3 h; inhibition, % at 7 µM; 0.62% of 370,000 active;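 active = inhibition above a per-campaign cutoff equal to the mean of compounds falling between control-based bounds plus 3 SD, cut at about 20% in these data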;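 also: 0% = DMSO wells while the 100% control is not disclosed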
ADAM17 inh: ADAM17 inhibition, QFRET primary screen. recombinant ADAM17, EDANS/DABCYL FRET peptide cleavage. inhibition, % at 6.95 µM. 0.83% of 370,000 active. AID 720648;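 active = inhibition above the mean of compounds lying between control limits plus 3 SD, set per campaign, cut at about 8.5% in these data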;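 also: 0% = DMSO-only wells as the low control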
AHR act: activates the human aryl hydrocarbon receptor; 2.5% of 320,000 active; activation, % at 5 µM; AHR-responsive luciferase reporter cells, luminescence; AID 2796; P35869; in the data active = activation above about 47%;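 also: 0% = vehicle wells and 100% = reference agonist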
proKLK7 act: proKLK7 (human) activation, primary screen | P49862 | activation, % at 7 µM | 0.9% of 370,000 active | purified proKLK7, EDANS-DABCYL substrate fluorescence; 100% is mature enzyme control, 0% vehicle;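 active = activation above the mean of all tested compounds plus 3 SD, computed per campaign excluding outliers beyond control limits, cut at about 13% in these data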
GRIN3A LBD mod: modulators (binders) of human NR3A ligand-binding domain; NR3A LBD differential scanning fluorimetry, Tm shift; 0% = protein alone, 100% = glycine-bound protein; 2.5% of 340,000 active; Tm shift relative to glycine control, % at 25 µM;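 active = melting temperature shift of at least 10% of the positive control shift, at one fixed dose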
ADAM10 confirm: confirmation of inhibitors of human ADAM10. shares compounds with ADAM10 inh. ADAM10 QFRET peptide cleavage, EDANS fluorescence. inhibition, % at 6.95 µM. 1% of 2,100 active. AID 743208;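 active = inhibition above about 20% chosen separately for each screening run, limit read from the data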;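 also: 0% = DMSO wells and 100% = marimastat wells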
ADAM17 counter: counter-screen for ADAM10 exosite inhibitors: inhibitors of human ADAM17 | shares compounds with ADAM10 inh | ADAM17 QFRET peptide cleavage, EDANS fluorescence | 0.5% of 2,100 active | inhibition, % at 6.95 µM;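 active = mean triplicate inhibition above the solvent-only control wells' mean plus 3 SD, cut at about 12% in these data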;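 also: 0% = DMSO wells and 100% = marimastat wells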
ADAM10 ctr: counter-screen for ADAM17 exosite inhibitors: inhibitors of human ADAM10; AID 743256; 47% of 2,900 active; recombinant ADAM10, EDANS/DABCYL FRET peptide cleavage, 3 h; inhibition, % at 6.95 µM; shares compounds with ADAM17 inh;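 active = mean inhibition over the triplicate runs exceeds the activity threshold set in the earlier primary screen, cut at about 20% in these data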;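 also: 0% = DMSO wells and 100% = marimastat wells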
ADAM17 confirm: confirmation of inhibitors of human ADAM17. shares compounds with ADAM17 inh. inhibition, % at 6.95 µM. recombinant ADAM17, EDANS/DABCYL QFRET peptide cleavage. 65% of 2,900 active;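 active = mean inhibition across replicates above the hit cutoff set in the primary screen, cut at about 8.5% in these data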;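 also: 0% = DMSO wells and 100% = marimastat wells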
* marks the source's active call; other numbers are inactive results; / = no result shown.

SMILES	rCAG binder	ADAM10 inh	ADAM17 inh	AHR act	proKLK7 act	GRIN3A LBD mod	ADAM10 confirm	ADAM17 counter	ADAM10 ctr	ADAM17 confirm
C=CCC[C@H](Cc1ccc(F)cc1)C(=O)OC[C@H](Cc1c[nH]c2ccccc12)NC(=O)[C@H](CC=C)CC(=O)NCCO	-6	24*	9.4*	1	0	-3	4	1	43*	22*
CCOC(=O)c1c(-c2ccccc2)oc2ccc(OC(C)=O)cc12	-6	-75	-26	1	-5	2	/	/	/	/
O=S1(=O)c2ccc(Br)cc2OC[C@H](Cc2ccccc2)N1Cc1cn(Cc2ccc(Cl)cc2)nn1	5	-6	-4	/	0	/	/	/	/	/
Cc1noc(C)c1COc1ccc(C(=O)OCC(=O)Nc2ccc3ccccc3c2)cc1	14	20*	8.8*	2	-1	0	9	3	33*	19*
COc1ccc(C(=O)OCCCN(C)C2CN(Cc3cn(Cc4ccccc4C(F)(F)F)nn3)S(=O)(=O)C2)cc1OC (centres undefined)	0	13	5	/	0	/	/	/	/	/
FC(F)(F)c1cccc(NC(=S)NCc2ccc(Cl)cc2)c1	5	22*	9.1*	-1	1	20*	3	2	26*	15*
Cn1cccc([N+](=O)[O-])c1=O	1	-10	-5	/	0	/	/	/	/	/
Cc1noc(C)c1COC(=O)c1cc2c3ccccc3n(C)c2s1	7	-96	-19	30	-18	2	/	/	/	/
COCC(=O)OCC(=O)Nc1ccc(Cl)cc1[N+](=O)[O-]	-3	1	-1	0	0	1	/	/	/	/
COc1cc(CN2CCN(c3cccc(C)c3C)CC2)cc(Br)c1O	3	24*	9.8*	3	0	-4	3	2	22*	11*
O=C(c1cc(-c2ccncc2)nc2ccccc12)N1CCN(c2ccccc2O)CC1	3	-2	3	24	0	2	/	/	/	/
CC(=O)Oc1ccc(C(=O)Nc2cccc(C(=O)c3ccc(C)c(C)c3)c2)cc1	4	32*	16*	0	0	-2	6	2	14	12*
Cc1ccc2nc(NC(=O)CN(C)S(=O)(=O)c3ccc(Br)s3)sc2c1	7	24*	10*	16	0	9	7	2	25*	15*
CCCCCCCCN1C(=O)[C@@H](CC(=O)NCCC(C)C)C[C@@]2(C(=O)OC)C1=C[C@H](C(C)(C)C)O[C@@H]2C	0	2	0	/	-1	/	/	/	/	/
COCOCCn1cc(CN2CCS(=O)(=O)N(Cc3ccc(-c4ccc(Cl)c(Cl)c4)cc3)C(C)C2=O)nn1 (centres undefined)	7	23*	11*	/	0	/	7	2	35*	19*
COCOCCn1cc(CN2CCS(=O)(=O)N(Cc3ccc(-c4ccc(F)nc4)cc3)C(C)C2=O)nn1 (centres undefined)	1	-12	0	/	1	/	/	/	/	/
CN(c1ccc(C(=O)NCCSCc2ccc(Cl)cc2)cc1)S(=O)(=O)c1ccccc1	3	28*	18*	1	1	-5	6	2	36*	15*
COc1ccc(N=Nc2nc(-c3ccccc3)c(-c3ccccc3)[nH]2)cc1	7	24*	9.2*	1	0	-5	9	3	32*	15*
CN(CC(=O)Nc1cccc(F)c1)CC(=O)Nc1cccc(S(=O)(=O)N2CCCCCC2)c1	9	36*	16*	4	0	-2	1	0	23*	14*
CN(C)CCNc1ccc(CO)c2sc3ccc(O)cc3c(=O)c12	9	0	2	/	1	-1	/	/	/	/
